In PubChem BioAssay (NCI):
The panel holds about 79,000 compounds, 15% with a hit somewhere; the sample as a whole holds those more often. Activity calls are given as the source filed them. Rule as the data show it: active = growth inhibition above about 70%; inactive = the rest. Starred links: 1 amine or outer side, 2 acyl side, 3 side chain; linkers in the order of their positions; H or OH if unused. Positions of bridges follow the written chain, without caps; N, C: chain ends. Non-standard residues stand in square brackets, D forms with d. Residues, ends and D or L forms follow the SMILES beside them. Chains are numbered I, II in the order given. Actinocin(9to1) = Cc1c2oc3c(C)ccc(C(=O)[*:1])c3nc-2c(C(=O)[*:2])c(N)c1=O; aThr = C[C@H](O)[C@H](N)C(=O)O; NMeV = CN[C@H](C(=O)O)C(C)C; Sar = CNCC(=O)O

Test: NCI Yeast Anticancer Drug Screen. Data for the sgs1 strain (AID 173);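 also: 0% = growth of vehicle-only control cultures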
Conditions: S. cerevisiae sgs1 mutant, hits give high values
Procedure: Growth inhibition of yeast strains with defined genetic alterations is measured as a screen for potential anti-cancer activity. Selected strains with alterations in DNA damage repair or cell cycle control were exposed to compounds and growth inhibition was measured relative to vehicle treated controls. The strain used in this assay is sgs1

Measured: growth inhibition

Cc1c2oc3c(C)ccc(C(=O)N[C@@H]4C(=O)N[C@H](C(C)C)C(=O)N5CCC[C@H]5C(=O)N(C)CC(=O)N(C)[C@@H](C(C)C)C(=O)O[C@H]4C)c3nc-2c(C(=O)N[C@@H]2C(=O)N[C@H](C(C)C)C(=O)N3CCC[C@H]3C(=O)N(C)CC(=O)N(C)[C@@H](C(C)C)C(=O)O[C@H]2C)c(N)c1=O (I: [aThr][dV]P[Sar][NMeV] / II: [aThr][dV]P[Sar][NMeV]; ester I:1-I:C, II:1-II:C; linker I:N-II:N via Actinocin(9to1))
inactive: at 1.2 µM 3% | at 3.7 µM 30%
active: at 11.0 µM 91% | at 33.0 µM 97% | at 100.0 µM 99%

CSc1ccc2c(c1)C(N1CCN(C)CC1)Cc1ccccc1S2 (stereo not given)
inactive: at 1.2 µM -34% | at 3.7 µM -84% | at 11.0 µM -27%
active: at 33.0 µM 70% | at 100.0 µM 98%

O=C1c2ccccc2C(=O)C1C(c1ccc(F)cc1)C1C(=O)c2ccccc2C1=O
inactive: at 1.2 µM 11% | at 3.7 µM 25% | at 11.0 µM 41% | at 33.0 µM 54%
active: at 100.0 µM 89%

c1cncc(C(Nc2cccc3cccnc23)Nc2cccc3cccnc23)c1
inactive: at 1.2 µM 11% | at 3.7 µM 39% | at 11.0 µM 59% | at 33.0 µM 64% | at 100.0 µM 62%

O=c1c(Br)cc2c(-c3ccccc3)c3cc(Br)c(O)c(Br)c3oc-2c1Br
inactive: at 1.2 µM 0% | at 3.7 µM 8% | at 11.0 µM 26% | at 33.0 µM 22% | at 100.0 µM 13%

Cc1ccc(N(C=O)c2c([N+](=O)[O-])cc([N+](=O)[O-])c3c2=[N+]([O-])CN=3)cc1
inactive: at 1.2 µM 16% | at 3.7 µM 21% | at 11.0 µM 51%
active: at 33.0 µM 89% | at 100.0 µM 98%

CCC(C)C(=O)OCC(=O)c1ccc(-c2ccccc2)cc1 (stereo not given)
inactive: at 1.2 µM -1% | at 3.7 µM -1% | at 11.0 µM -1% | at 33.0 µM -3% | at 100.0 µM -4%

COc1ccc(/C=C2\S/C(=N/Nc3nc(-c4ccccc4)cs3)NC2=O)cc1OC
inactive: at 1.2 µM 32%
active: at 3.7 µM 73% | at 11.0 µM 88% | at 33.0 µM 95% | at 100.0 µM 92%
